Inhibition data for ten compounds are collected here from ChEMBL document CHEMBL1157539, “Thousands of chemical starting points for antimalarial lead identification” (Nature, 2010).

Common to all, as to assay type: functional
Experiment [1] relates to Plasmodium falciparum. The experiment in a line: GSK_TCMDC: Inhibition of Plasmodium falciparum 3D7 in whole red blood cells, using parasite LDH activity as an index of growth. Test compounds present at 2uM.
Experiment [2] has as its system Plasmodium falciparum. The experiment in a line: GSK_TCMDC: Inhibition of Plasmodium falciparum Dd2 in whole red blood cells, using parasite LDH activity as an index of growth. Test compounds present at 2uM.
The next experiment deals with HepG2. The experiment in a line: GSK_TCMDC: Percent inhibition of human HepG2 cell line. Test compounds present at 10uM.

For orientation: Inhibition means the drop in the measured response relative to a control, in per cent. Lower therefore signals little suppression.

Regarding `COc1ccc(-c2cnc3ccc(NCCCO)nn23)cc1OC`, the Inhibition in the experiment on Plasmodium falciparum [1] is reported as 98%; in the experiment on Plasmodium falciparum [2] it was 90%; in the experiment on HepG2, 9%.
Regarding `Cc1cccc2nc(-c3ccc(-c4ccc(CNC(C)C)cc4)cc3)[nH]c12.O=C(O)C(F)(F)F`, the Inhibition in the experiment with Plasmodium falciparum [1] came to 99%; with Plasmodium falciparum [2] it was 62%; in the experiment on HepG2 it was 12%.
The matching figures for `CCNc1cc(C(=O)N[C@@H](Cc2ccccc2)[C@H](O)CNCCc2ccccc2)cc(N2CCCC2=O)c1.O=C(O)C(F)(F)F`: 92%, 46% and 0%.
The matching figures for `CN1CCC(c2ccc(NC(=O)c3ccc(-c4cccc(C(F)(F)F)c4)o3)cc2)CC1`: 86%, 23% and 23%.
For the compound `COc1cc2nccc(Nc3ccc(Oc4ccccc4)cc3)c2cc1OC.Cl`, the Inhibition amounted to 100% with Plasmodium falciparum [1], 99% in the experiment on Plasmodium falciparum [2] and 13% with HepG2.
For the compound `N[C@@H](Cc1ccc(O)cc1)C(=O)NC(c1ccccc1)c1c(O)ccc2ccccc12.O=C(O)C(F)(F)F` (stereo not given in full), the Inhibition is recorded as 95% in the experiment on Plasmodium falciparum [1], 95% with Plasmodium falciparum [2] and 6% in the experiment with HepG2.
For the compound `CN1CCN(Cc2ccc(-c3ccc4c(Nc5cc(O)c(F)cc5Cl)ccnc4c3)o2)CC1`, the Inhibition in the experiment with Plasmodium falciparum [1] worked out at 100%; with Plasmodium falciparum [2], 99%; with HepG2, 27%.
The matching figures for `Cc1cc(OCCCN2CCN(CCN3CCOCC3)CC2)ccc1NC(=O)COc1ccc(Cl)cc1C(=O)c1cc(Cl)cc(C#N)c1`: 99%, 78% and 30%.
The matching figures for `CC(Cc1ccc(OCCN2CCN(c3cccc(Cl)c3)CC2)cc1)NCC(O)c1cccc(Cl)c1.Cl` (stereo not given): 93%, 91% and 48%.
The matching figures for `Cc1ccc2[nH]c(-c3cc(-c4ccc(CO)cc4)cnc3N)nc2c1.O=C(O)C(F)(F)F`: 95%, 6% and 52%.
